Assay [1] can be described thus: AP1 Signaling Pathway (AID 357). Note: % is set by controls: 0 for no effect and ±100 for the full control effect. The procedure, abridged: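 ME-180 cells with beta-lactamase reporter under AP-1 response element, stimulated with EC50 EGF; compounds tested in titration series, 5 h at 37 °C. CCF4 substrate added 2.5 h at room temperature; 460/530 nm emission ratio gave %activity and AC50.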
In assay [2] the target is Cytochrome P450 1A2 (Homo sapiens) (UniProt P05177). Kind of assay: p450-cyp1a2 (AID 410; calls by dose curve; note: potency is the fitted concentration of half-maximal effect;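 for activity change, negative = inhibition: -100% = full effect of reference inhibitor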). Summed up:
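Read-out is luminescence from luciferin produced by CYP1A2 demethylation of Luciferin-ME (100uM, at Km). Detection reagent stopped the 60 min NADPH-dependent reaction; signals were normalized to 57 uM furafylline.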

Assay [3] in a line: NFAT Signaling Pathway (AID 444).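 Note: carbachol stimulus at about its EC50 of 1 µM final; % is set by controls: 0 for no effect and ±100 for the full control effect.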 The conditions noted are these: Jurkat NFAT-bla M1, carbachol, beta-lactamase ratio, 5 h; at 17.2 µM (top of the series). The procedure, abridged: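 Jurkat cells with NFAT-driven β-lactamase reporter and co-expressed M1 receptor, stimulated with carbachol (final 1 uM, ~EC50), compound titration, 5 h at 37 °C. CCF4 loaded 1 h at RT; 460/530 nm ratio gave %activity and AC50.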

A short description of assay [4]: Stat Signaling Pathway (AID 446).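 Note: ME-180 cervical cancer cells given 40 pM IL-6 alongside compound; SIE-controlled beta-lactamase reporter measured as 460/530 nm FRET emission ratio; % is set by controls: 0 for no effect and ±100 for the full control effect.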 Summed up:
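Overnight-plated ME-180 cells bearing a STAT Inducible Element beta-lactamase reporter; 5 h co-exposure to compound and 40 pM IL-6; values normalized to 300 pM IL-6 and 125 nM JAK inhibitor controls.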

Assay [5] deals with Glucocorticoid receptor (Homo sapiens) (UniProt P04150). Kind of assay: GR-GFP Redistribution (AID 450;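 active = compounds whose dose series gives a full or clear partial fitted curve of increased nuclear translocation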; note: potency is the fitted concentration of half-maximal effect). Conditions: U2OS GR-GFP nuclear translocation, laser cytometry, 2 h.
Glucocorticoid receptor (Homo sapiens), sequence (P04150 whole entry, looked up, the tested form may be a part): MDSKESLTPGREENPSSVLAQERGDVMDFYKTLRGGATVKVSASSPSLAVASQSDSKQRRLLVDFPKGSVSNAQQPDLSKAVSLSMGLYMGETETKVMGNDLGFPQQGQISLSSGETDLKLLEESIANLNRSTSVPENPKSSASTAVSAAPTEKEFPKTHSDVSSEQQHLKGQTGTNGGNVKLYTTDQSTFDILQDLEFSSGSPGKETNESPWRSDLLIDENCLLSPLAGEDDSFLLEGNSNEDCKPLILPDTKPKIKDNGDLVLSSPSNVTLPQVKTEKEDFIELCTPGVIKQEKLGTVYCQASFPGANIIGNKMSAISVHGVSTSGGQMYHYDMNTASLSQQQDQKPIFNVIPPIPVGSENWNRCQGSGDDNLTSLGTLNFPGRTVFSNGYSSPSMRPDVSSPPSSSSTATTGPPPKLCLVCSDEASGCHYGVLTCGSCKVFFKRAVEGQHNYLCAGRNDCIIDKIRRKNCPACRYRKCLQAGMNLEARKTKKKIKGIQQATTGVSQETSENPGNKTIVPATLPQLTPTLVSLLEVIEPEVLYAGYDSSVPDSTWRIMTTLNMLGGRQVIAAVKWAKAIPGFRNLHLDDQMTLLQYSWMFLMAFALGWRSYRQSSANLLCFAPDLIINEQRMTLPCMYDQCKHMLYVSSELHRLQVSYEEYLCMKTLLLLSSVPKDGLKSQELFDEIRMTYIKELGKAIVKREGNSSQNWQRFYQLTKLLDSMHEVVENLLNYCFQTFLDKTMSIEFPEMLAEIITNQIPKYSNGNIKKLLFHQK
The target is the same in assay [6]. Kind of assay: GR-EFC Redistribution (AID 451; calls by dose curve; note: potency is the fitted concentration of half-maximal effect). Conditions: CHO-K1 GR-EFC translocation, beta-gal luminescence, 2 h. The procedure, abridged: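 CHO-K1 cells expressing nuclear EA and GR-ED fragments of b-gal; compounds titrated up to 46 uM final, 2 h at 37 C. GR nuclear translocation read as complemented b-gal luminescence after 1 h RT detection.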
Assay [7] deals with Mitogen-activated protein kinase 10 (Mus musculus) (UniProt Q61831). Kind of assay: JNK3 AlphaScreen Assay (AID 530).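 Note: kinase came from lysate of stimulated human HepG2 cells; signal reports phosphorylation of biotinylated GST-cJun 1-79 at Ser73 with 10 µM ATP; % is set by controls: 0 for no effect and ±100 for the full control effect.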 The procedure, abridged: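 HepG2 lysate (IL-1b/TNFa pre-activated) + biotin-GST-cJun 1-79 + anti-pSer73 cJun; cpd titration, 15 min RT; ATP 10 uM start; Tris pH 7.6, MgCl2, DTT, vanadate; beads in EDTA buffer; AlphaScreen.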
Assay [8] deals with 3',5'-cyclic-AMP phosphodiesterase 4B (Homo sapiens) (UniProt Q07343). Kind of assay: qHTS Assay for Inhibitors of PDE-IV (AID 607; active = well fitted activation curve with a large enough effect in the main read-out, with a control signal flat, not every such curve was filed as active; note: % of control where 0% means no effect). Summed up:
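Live HEK293 cells with a modified cyclic nucleotide-gated (CNG) channel report intracellular cAMP via membrane-potential dye fluorescence (ex 535/em 590 nm). Endogenous PDE-IV was targeted. Compounds were tested at up to 22.9 uM final; RO 20-1724 100 uM served as control.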

Assay [9] can be described thus: qHTS Assay for Lipid Storage Modulators (AID 1519; calls by dose curve). The conditions noted are these: Drosophila S3 cells, BODIPY lipid droplet/cell ratio, laser cytometry, cells loaded with oleic acid; for activity change, negative = inhibition: at 25.7 µM (top of the series). The procedure, abridged: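 Cells seeded at 5,000 per well were treated with compounds over a concentration series and loaded with oleic acid (400 uM, as added). Lipid droplet fluorescence (488 nm excitation, 500-530 nm channel) was read by laser-scanning cytometry and normalized to 20 uM Triacsin C.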

Assay [10] concerns the target ATP-dependent 6-phosphofructokinase (Trypanosoma brucei brucei) (UniProt O15648). Kind of assay: qHTS Assay to Find Inhibitors of T. brucei phosphofructokinase: hit validation (AID 492961; active = well fitted curve in the direction sought with a large enough effect; an effect the other way counts as inactive or inconclusive). The procedure, abridged: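 Inhibition of parasite PFK is measured as reduced ADP formation, quantified via luciferase after ATP depletion. Assay used 0.1 mM ATP, 0.5 mM F6P, 1.25 nM enzyme, 45 min incubation.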

In assay [11] the target is Ubiquitin carboxyl-terminal hydrolase 1 (Homo sapiens) (UniProt O94782). Kind of assay: Inhibitors of USP1/UAF1: Pilot qHTS (AID 504865; active = well fitted curve in the direction sought with a large enough effect; an effect the other way counts as inactive or inconclusive; note: nearly all actives have a fitted effect of over 35% in size; note: potency is the fitted concentration of half-maximal effect). The procedure, abridged:
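1nM USP1/UAF1 + cpd, 15 min RT; start w/ Ub-Rho 150nM final; kinetic FL 480/540 nm, 6 reads q60 s. Buffer 50mM HEPES pH 7.8, 0.5mM EDTA, 1mM TCEP, 0.01% Tween-20, 0.1 mg/ml BSA.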

The target of assay [12] is Luciferin 4-monooxygenase (Photinus pyralis) (UniProt P08659). Kind of assay: Biochemical firefly luciferase enzyme assay for NPC (AID 624030; active = well fitted curve in the direction sought with a large enough effect; an effect the other way counts as inactive or inconclusive;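 note: purified P. pyralis luciferase at 10 nM with luciferin and ATP substrate; 0% = DMSO and -100% = full luciferase inhibition by PTC124 control; nearly all actives have a fitted effect of over 70% in size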). The procedure, abridged: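 Purified P. pyralis luciferase at 10 nM in 50 mM Tris Acetate (final), luminescence read within 5 minutes of enzyme addition to compounds. Activity normalised to PTC124 versus DMSO; concentration-response curves classed by r2, magnitude and activity.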
Luciferin 4-monooxygenase (Photinus pyralis), sequence (P08659 whole entry, looked up): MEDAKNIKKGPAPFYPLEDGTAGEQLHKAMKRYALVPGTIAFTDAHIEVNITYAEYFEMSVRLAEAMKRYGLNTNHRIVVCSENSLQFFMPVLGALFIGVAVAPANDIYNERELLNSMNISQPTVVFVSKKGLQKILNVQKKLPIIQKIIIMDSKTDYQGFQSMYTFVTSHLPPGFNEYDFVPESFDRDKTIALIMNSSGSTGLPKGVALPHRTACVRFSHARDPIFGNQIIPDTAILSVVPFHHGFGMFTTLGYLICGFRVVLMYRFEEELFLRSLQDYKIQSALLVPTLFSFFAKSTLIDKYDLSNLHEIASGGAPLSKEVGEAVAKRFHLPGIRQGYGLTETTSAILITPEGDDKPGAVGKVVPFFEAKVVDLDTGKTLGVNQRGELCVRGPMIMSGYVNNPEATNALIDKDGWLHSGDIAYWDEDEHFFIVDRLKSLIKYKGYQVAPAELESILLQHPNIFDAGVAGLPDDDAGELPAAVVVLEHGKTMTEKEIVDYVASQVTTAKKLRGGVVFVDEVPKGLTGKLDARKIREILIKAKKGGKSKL

Assay [13] is described as follows: S16 Schwann cell PMP22 intronic element firefly luciferase assay (AID 624032; active = well fitted curve in the direction sought with a large enough effect; an effect the other way counts as inactive or inconclusive;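 note: plate controls were DMSO for no effect and PTC124 positive control mean for full effect; nearly all actives have a fitted effect of over 30% in size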). The procedure, abridged:
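Rat S16 Schwann cells stably carrying firefly luciferase driven by a PMP22 intronic element, in 10% FBS, treated 24 h at 37 C. ONE-Glo luminescence normalized to PTC124 control and DMSO (0%); curves classed by r2, magnitude and activity.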

Assay [14] is described as follows: qHTS profiling for inhibitors of Plasmodium falciparum proliferation (AID 504749; active = well fitted curve in the direction sought with a large enough effect; an effect the other way counts as inactive or inconclusive;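 note: 0% = DMSO vehicle and full inhibition = artemisinin control; nearly all actives have a fitted effect of over 60% in size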). The conditions noted are these: P. falciparum in erythrocytes, SYBR Green DNA, 72 h, at 12.8 µM (top of the series). The procedure, abridged: (§1)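 SYBR Green fluorescence (ex 485 nm, em 535 nm) reports parasite DNA after 72 h compound exposure of infected red cells at 0.3% parasitemia, 2.5% hematocrit; signal normalized to 0.29 uM artemisinin and vehicle wells.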

For another assay, the system named is C2A. The assay is described as above. The conditions noted are these: P. falciparum in erythrocytes, SYBR Green DNA, 72 h; series mostly up to 28.7 µM. Summed up:
as §1

A further assay has as its system CP192. The assay is described as above. The conditions noted are these: P. falciparum in erythrocytes, SYBR Green DNA, 72 h; series mostly up to 28.7 µM. Summed up: as §1
The subject of a further assay is CP262. Described as above. Conditions: P. falciparum in erythrocytes, SYBR Green DNA, 72 h; series mostly up to 28.7 µM. Summed up: as §1
The subject of another assay is CP286. Described as above. The conditions noted are these: P. falciparum in erythrocytes, SYBR Green DNA, 72 h; series mostly up to 28.7 µM. Summed up: as §1
The subject of another assay is FAB9. The description is as above. Conditions: P. falciparum in erythrocytes, SYBR Green DNA, 72 h; series mostly up to 28.7 µM. The procedure, abridged: as §1
Assay [15] concerns the target Cytochrome P450 3A4 (Homo sapiens) (UniProt P08684). Kind of assay: qHTS Assay for Activators of Cytochrome P450 3A4 (AID 885; active = well fitted curve in the direction sought with a large enough effect; an effect the other way counts as inactive or inconclusive; note: nearly all actives have a fitted effect of over 65% in size). The procedure, abridged: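 Using 20nM recombinant human CYP3A4 in potassium phosphate (200mM), substrate Luciferin-PPXE at 25uM, luminescent luciferin detection followed a 60-min RT NADPH reaction; data scaled to 57 uM ketoconazole.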
Where [16] appears, read: measured here: cell count channel max response.
Where [17] appears, read: measured here: lipid channel max response.

Several values for one entry are separate records, joined by “and”; a condition that tells them apart may be missing. Equal entries are not always repeated. Results filed as inconclusive are left out. Activity calls are given as the source filed them. Unless noted, calls come from the whole dose curve; as a rule, active = well fitted curve in either direction with a large enough effect (not every such curve was filed as active); inconclusive = small, poorly fitted or top-dose-only effect, or another doubt; inactive = flat fitted curve, though single readings scatter.

Results on 6 compounds are retold here after PubChem BioAssay (NCATS).

Ubiquitin carboxyl-terminal hydrolase 1 (Homo sapiens), sequence (O94782 whole entry, looked up): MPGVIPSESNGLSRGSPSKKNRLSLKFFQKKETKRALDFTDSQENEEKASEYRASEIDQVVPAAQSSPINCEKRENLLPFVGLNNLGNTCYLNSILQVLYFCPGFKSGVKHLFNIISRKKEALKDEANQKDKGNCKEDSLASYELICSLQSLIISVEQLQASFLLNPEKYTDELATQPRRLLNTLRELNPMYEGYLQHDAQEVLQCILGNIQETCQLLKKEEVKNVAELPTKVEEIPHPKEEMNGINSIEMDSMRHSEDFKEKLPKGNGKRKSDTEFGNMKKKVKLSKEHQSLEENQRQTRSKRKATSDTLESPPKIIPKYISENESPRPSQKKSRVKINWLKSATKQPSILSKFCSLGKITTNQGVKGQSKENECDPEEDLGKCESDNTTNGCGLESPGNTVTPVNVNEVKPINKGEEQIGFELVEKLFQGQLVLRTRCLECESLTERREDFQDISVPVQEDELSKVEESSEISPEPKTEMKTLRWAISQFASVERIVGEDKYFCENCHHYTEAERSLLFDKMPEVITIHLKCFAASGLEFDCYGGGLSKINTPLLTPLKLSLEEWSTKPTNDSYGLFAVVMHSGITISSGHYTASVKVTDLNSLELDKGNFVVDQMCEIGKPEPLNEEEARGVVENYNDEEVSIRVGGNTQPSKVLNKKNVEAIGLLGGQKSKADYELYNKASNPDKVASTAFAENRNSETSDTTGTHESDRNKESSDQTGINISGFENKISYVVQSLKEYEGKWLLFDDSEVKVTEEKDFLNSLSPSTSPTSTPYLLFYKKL
3',5'-cyclic-AMP phosphodiesterase 4B (Homo sapiens), sequence (Q07343 whole entry, looked up): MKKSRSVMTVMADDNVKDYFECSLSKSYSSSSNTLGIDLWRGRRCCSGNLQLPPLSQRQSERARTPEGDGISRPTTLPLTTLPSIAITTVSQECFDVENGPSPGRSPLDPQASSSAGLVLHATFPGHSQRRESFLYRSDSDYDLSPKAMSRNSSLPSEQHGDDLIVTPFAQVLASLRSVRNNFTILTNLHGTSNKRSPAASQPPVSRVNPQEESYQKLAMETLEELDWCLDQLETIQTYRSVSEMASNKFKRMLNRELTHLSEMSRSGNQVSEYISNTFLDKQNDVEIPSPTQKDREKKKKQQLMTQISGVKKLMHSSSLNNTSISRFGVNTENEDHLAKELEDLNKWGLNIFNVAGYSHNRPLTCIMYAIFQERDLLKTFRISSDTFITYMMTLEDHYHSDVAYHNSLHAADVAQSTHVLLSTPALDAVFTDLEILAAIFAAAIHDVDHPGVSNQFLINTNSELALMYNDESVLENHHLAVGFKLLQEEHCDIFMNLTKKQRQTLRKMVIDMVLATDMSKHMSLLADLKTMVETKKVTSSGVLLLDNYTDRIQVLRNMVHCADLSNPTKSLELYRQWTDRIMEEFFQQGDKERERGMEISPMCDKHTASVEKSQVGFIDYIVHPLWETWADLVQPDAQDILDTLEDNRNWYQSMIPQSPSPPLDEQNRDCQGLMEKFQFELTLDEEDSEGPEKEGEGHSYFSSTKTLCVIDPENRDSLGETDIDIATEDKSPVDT
Cytochrome P450 1A2 (Homo sapiens), sequence (P05177 whole entry, looked up): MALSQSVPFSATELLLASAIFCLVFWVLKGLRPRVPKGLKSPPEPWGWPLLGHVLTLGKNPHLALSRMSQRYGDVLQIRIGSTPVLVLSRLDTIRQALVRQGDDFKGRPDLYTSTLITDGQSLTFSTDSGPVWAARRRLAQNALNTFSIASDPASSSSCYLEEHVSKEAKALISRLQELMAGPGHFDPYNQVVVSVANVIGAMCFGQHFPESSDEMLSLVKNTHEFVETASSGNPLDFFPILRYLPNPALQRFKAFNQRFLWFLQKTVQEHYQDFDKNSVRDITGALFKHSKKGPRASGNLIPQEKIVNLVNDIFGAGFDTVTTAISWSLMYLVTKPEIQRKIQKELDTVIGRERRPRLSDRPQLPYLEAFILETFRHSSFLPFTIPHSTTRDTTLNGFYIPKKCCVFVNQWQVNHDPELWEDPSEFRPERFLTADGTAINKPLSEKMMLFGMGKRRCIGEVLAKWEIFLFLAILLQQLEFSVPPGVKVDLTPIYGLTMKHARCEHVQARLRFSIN
ATP-dependent 6-phosphofructokinase (Trypanosoma brucei brucei), sequence (O15648 whole entry, looked up): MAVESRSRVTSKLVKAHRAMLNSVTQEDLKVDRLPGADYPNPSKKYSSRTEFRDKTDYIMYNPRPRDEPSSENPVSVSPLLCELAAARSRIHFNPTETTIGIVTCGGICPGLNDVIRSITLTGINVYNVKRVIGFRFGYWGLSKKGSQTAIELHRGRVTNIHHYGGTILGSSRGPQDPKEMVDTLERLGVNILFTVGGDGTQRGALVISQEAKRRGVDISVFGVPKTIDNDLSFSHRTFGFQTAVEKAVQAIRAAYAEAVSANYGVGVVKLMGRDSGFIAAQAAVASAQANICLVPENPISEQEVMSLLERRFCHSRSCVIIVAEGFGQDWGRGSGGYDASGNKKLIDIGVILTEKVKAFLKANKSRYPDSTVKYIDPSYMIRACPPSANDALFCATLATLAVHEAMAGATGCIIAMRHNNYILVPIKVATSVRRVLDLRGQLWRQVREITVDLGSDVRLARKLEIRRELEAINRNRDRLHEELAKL
Cytochrome P450 3A4 (Homo sapiens), sequence (P08684 whole entry, looked up): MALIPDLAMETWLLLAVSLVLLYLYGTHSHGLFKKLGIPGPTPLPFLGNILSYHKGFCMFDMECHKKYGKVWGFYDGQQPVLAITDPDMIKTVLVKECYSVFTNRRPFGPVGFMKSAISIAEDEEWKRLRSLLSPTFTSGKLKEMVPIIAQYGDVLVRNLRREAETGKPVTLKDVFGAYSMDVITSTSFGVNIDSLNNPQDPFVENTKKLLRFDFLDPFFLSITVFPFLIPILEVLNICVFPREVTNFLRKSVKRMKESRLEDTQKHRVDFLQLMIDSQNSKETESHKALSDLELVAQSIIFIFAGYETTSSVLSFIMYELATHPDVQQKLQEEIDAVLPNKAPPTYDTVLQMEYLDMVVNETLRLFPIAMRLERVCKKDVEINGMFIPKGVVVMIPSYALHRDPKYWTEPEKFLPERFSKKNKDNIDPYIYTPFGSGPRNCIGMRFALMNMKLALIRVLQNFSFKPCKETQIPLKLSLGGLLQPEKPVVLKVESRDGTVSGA

With `COc1ccc(C[C@H]2c3cc(OC)c(OC)cc3CCN2C)cc1OC`, the compound was called inactive in assay [1], in assay [4] and in assay [7]. The Potency result in [2] and in [8] was “inactive” each time. Also, the results for the activity change, negative = inhibition in [3] and in assay [9] were -1.22% (inactive) and 1.88% (inactive), respectively. The Potency was > 20.6 µM (inactive) and > 46 µM (inactive) in assay [5]; > 20.6 µM (inactive) and > 46 µM (inactive) in assay [6]. The max response in assay [9] (setting [16]) was 10%; in assay [9] (setting [17]), 12.8%.
In the case of `C[N+]1([O-])[C@@H]2CC[C@H]1CC(OC(=O)[C@@H](CO)c1ccccc1)C2` (some centres not stated), the compound was classed as inactive in assay [1], in assay [4] and in [7]. The Potency entry in assay [2], in [8], in [10], in [11], in assay [12] and in assay [13] was “inactive” throughout. In addition, the Potency result in the assay with C2A, with CP192, with CP262, in the assay with CP286 and in the assay on FAB9 was “inactive” each time. In addition, the Potency in [5] and in assay [6] was > 20.6 µM (inactive) each time. Moreover, in assay [9], the activity change, negative = inhibition was -4.15% (inactive). Further, the max response was 1.61% in [9] (setting [16]) and -2.94% in assay [9] (setting [17]). Moreover, the activity, negative = inhibition in [14] (parasite line A) is 1.56% (inactive); in [14] (parasite line B), -10% (inactive).
As to `CN1CCc2cc3c(cc2[C@@H]1O)OCO3`, the call in [1], in assay [4] and in [7] was inactive. Besides, the Potency entry in assay [2], in [8] and in [11] was “inactive” in each case. Further, the activity change, negative = inhibition in [3] was -5.65% (inactive); in [9] it was 0.396% (inactive). The Potency in assay [5] and in assay [6] was > 20.6 µM (inactive) in each case. Also, the max response is 4.41% in [9] (setting [16]) and 3.98% in assay [9] (setting [17]).
Consider `C=C[C@]12CN(C)[C@H]3C1[C@@]1(C(=O)Nc4ccccc41)[C@H]1C[C@H]2[C@H]3CO1`, for which the compound was called inactive in assay [1], in assay [4] and in assay [7]. The Potency entry in [2], in assay [8] and in [11] was “inactive” each time. Moreover, the Potency in assay [5] and in [6] was > 20.6 µM (inactive) in each case. Moreover, the activity change, negative = inhibition in assay [9] is -5.3% (inactive). The values for the max response in assay [9] (setting [16]) and in [9] (setting [17]) were -11.8% and -17.8%, respectively.
As for `CO[C@@H](C)[C@](O)(C(=O)OCC1=CCN2CC[C@@H](O)[C@H]12)C(C)C`, the call in assay [1], in [4] and in assay [7] was inactive. For the same compound, the Potency result in assay [2] and in [11] was “inactive” each time. For the same compound, the Potency in [5] and in assay [6] was > 20.6 µM (inactive) in each case. In addition, in [9], the activity change, negative = inhibition is -0.0062% (inactive). The figures for the max response in [9] (setting [16]) and in assay [9] (setting [17]) were -11.3% and -10.6%, respectively.
Regarding `COc1cc2c(cc1O)[C@H]1Cc3ccc(OC)c(O)c3CN1CC2`, the result in [1], in assay [4] and in assay [7] was inactive. The Potency in assay [2] is 15.8 µM (active); in assay [5] it was > 20.6 µM (inactive); in [6] it was > 20.6 µM (inactive); in assay [11], 10 µM (active). The Potency result in [8] and in assay [15] was “inactive” throughout. Besides, the activity change, negative = inhibition in [9] was -1.48% (inactive). Moreover, the max response was -2.59% in assay [9] (setting [16]) and -3.7% in assay [9] (setting [17]).
